Measured values taken from PubChem BioAssay (Tox21).
Results filed as inconclusive are left out. The source made the active and inactive calls. Unless noted, calls follow the shape of the dose curve; as a rule, active = well fitted curve in the direction sought with a large enough effect in the repeat runs; inconclusive = weak or mixed curves; inactive = no such curve, though single readings can be large; an effect the other way counts as inactive or inconclusive.

Tests used:
[1] = qHTS RealTime-Glo MT Cell Viability Assay in HEK293 cells - 0 hour (AID 1224880); also: top concentration of the series differs between compounds; nearly all actives have a fitted effect of over 45% in size
Outline: (§1)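 Nonlytic bioluminescent viability monitoring. HEK293 at 600 cells/well with reagent; 5 h settle; compound transfer by pintool; plates held at 37 C and read at set time points.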

[2] = A CellTox Green Cytotoxicity Assay to monitor cytotoxicity in HEK293 cells - 32 hour (AID 1224881); also: nearly all actives have a fitted effect of over 40% in size
Outline: (§2)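 Cytotoxicity was tracked continuously in HEK293 cells by a DNA-binding dye excluded from viable cells. Compounds were transferred in DMSO 5 h after seeding; fluorescence was recorded at intervals up to 40 h.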

[3] = A CellTox Green Cytotoxicity Assay to monitor cytotoxicity in HepG2 cells - 0 hour (AID 1224882); also: nearly all actives have a fitted effect of over 35% in size
Outline: (§3)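 Real-time, homogeneous cytotoxicity readout: dead-cell DNA staining by CellTox Green in HepG2 monolayers, fluorescence measured at timed intervals up to 40 h of continuous compound exposure.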

[4] = A CellTox Green Cytotoxicity Assay to monitor cytotoxicity in HepG2 cells - 32 hour (AID 1224883); also: nearly all actives have a fitted effect of over 50% in size
Outline: as §3

[5] = A CellTox Green Cytotoxicity Assay to monitor cytotoxicity in HEK293 cells - 8 hour (AID 1224884); also: nearly all actives have a fitted effect of over 35% in size
Outline: as §2

[6] = qHTS RealTime-Glo MT Cell Viability Assay in HepG2 cells - 16 hour (AID 1224885); also: nearly all actives have a fitted effect of over 50% in size
Outline: (§4)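 HepG2 suspension premixed with RealTime-Glo reagents is plated at 600 cells per well and left 5 h at 37 C/5% CO2. Compounds in DMSO then go in, and bioluminescence reflecting viable cell number is recorded over 40 h.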

[7] = qHTS RealTime-Glo MT Cell Viability Assay in HEK293 cells - 24 hour (AID 1224886); also: top concentration of the series differs between compounds; nearly all actives have a fitted effect of over 50% in size
Outline: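 Reads taken at 0, 8, 16, 24, 32 and 40 h from the same wells. HEK293 cells (600/well) carried RealTime-Glo reagents from seeding, with compound added after a 5 h settle at 37 C.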

[8] = qHTS RealTime-Glo MT Cell Viability Assay in HEK293 cells - 8 hour (AID 1224887); also: top concentration of the series differs between compounds; nearly all actives have a fitted effect of over 50% in size
Outline: as §1

[9] = A CellTox Green Cytotoxicity Assay to monitor cytotoxicity in HEK293 cells - 16 hour (AID 1224888); also: nearly all actives have a fitted effect of over 35% in size
Outline: as §2

[10] = qHTS RealTime-Glo MT Cell Viability Assay in HepG2 cells - 0 hour (AID 1224889); also: nearly all actives have a fitted effect of over 50% in size
Outline: as §4

[11] = A CellTox Green Cytotoxicity Assay to monitor cytotoxicity in HepG2 cells - 8 hour (AID 1224890); also: nearly all actives have a fitted effect of over 45% in size
Outline: as §3

[12] = qHTS assay to identify small molecule antagonists of the estrogen receptor alpha (ER-alpha) signaling pathway using the BG1 cell line in the presence of 0.1 nM 17-beta-estradiol - cell viability counter screen (AID 1259241); also: nearly all actives have a fitted effect of over 40% in size
Outline: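 Cytotoxicity counter-screen: live-cell protease activity measured by fluorescence (30 min reagent step) in the same wells. Cells were VM7Luc4E2 with endogenous ER-alpha and ERE-driven luciferase, treated 22 hr at 37C alongside 0.1 nM 17beta-estradiol final.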

[13] = qHTS assay to identify small molecule antagonists of the androgen receptor (AR) signaling pathway using the MDA cell line in the presence of 0.5 nM R1881 - cell viability counter screen (AID 1259242); also: nearly all actives have a fitted effect of over 45% in size
Outline: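 Cytotoxicity toward MDA-kb2 cells is measured by CellTiter-Fluor live-cell protease fluorescence after 16 hr compound exposure at 37C in the presence of 0.5 nM R1881 stimulator.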

[14] = target: Estrogen receptor (Homo sapiens) (UniProt P03372); assay: qHTS assay to identify small molecule antagonists of the estrogen receptor alpha (ER-alpha) signaling pathway using the BG1 cell line in the presence of 0.1 nM 17-beta-estradiol (AID 1259244); also: nearly all actives have a fitted effect of over 50% in size
Sequence of Estrogen receptor (Homo sapiens) (P03372 whole entry, looked up): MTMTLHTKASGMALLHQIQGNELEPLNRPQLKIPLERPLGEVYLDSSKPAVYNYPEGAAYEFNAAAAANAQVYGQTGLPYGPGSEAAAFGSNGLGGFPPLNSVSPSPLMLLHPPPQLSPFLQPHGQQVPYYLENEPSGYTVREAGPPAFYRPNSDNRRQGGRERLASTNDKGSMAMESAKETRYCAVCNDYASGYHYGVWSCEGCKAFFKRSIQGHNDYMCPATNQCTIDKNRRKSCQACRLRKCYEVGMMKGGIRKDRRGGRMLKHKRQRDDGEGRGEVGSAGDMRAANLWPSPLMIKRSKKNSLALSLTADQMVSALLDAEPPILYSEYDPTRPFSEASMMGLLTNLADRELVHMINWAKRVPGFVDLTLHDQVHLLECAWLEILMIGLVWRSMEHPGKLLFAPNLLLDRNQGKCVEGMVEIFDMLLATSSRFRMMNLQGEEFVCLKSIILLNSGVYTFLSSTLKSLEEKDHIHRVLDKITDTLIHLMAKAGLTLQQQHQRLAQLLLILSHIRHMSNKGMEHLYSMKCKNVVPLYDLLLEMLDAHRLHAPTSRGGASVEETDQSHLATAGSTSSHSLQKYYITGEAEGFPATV
Outline: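 After 5 days in hormone-depleted medium (charcoal-stripped serum, no phenol red), VM7Luc4E2 cells were seeded, incubated 24 h, then co-treated with compound and 0.1 nM (final) estradiol for 22 h before luminescence detection.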

[15] = qHTS assay to identify small molecule HDAC inhibitors - cell viability counter screen (AID 1259365)
Outline: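 CellTiter-Glo luminescence (30 min, room temperature) reported viability after a 2 h compound exposure at 37 C. Cells: wild-type HCT-116, 1,500 per well, seeded the night before.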

[16] = qHTS assay to identify small molecule agonists of the sonic hedgehog signaling (Shh) pathway - cell viability counter screen (AID 1259366); also: nearly all actives have a fitted effect of over 50% in size
Outline: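 Cytotoxicity counter screen: CellTiter-Fluor reagent added after 23 h compound exposure, then 1 h at 37C and fluorescence read. Cells were 3T3 Gli1-Luc, seeded 2,000 per well and dosed 4 h post-plating.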

[17] = qHTS assay to identify small molecule antagonists of the sonic hedgehog signaling (Shh) pathway - cell viability counter screen (AID 1259367); also: nearly all actives have a fitted effect of over 55% in size
Outline: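 Cells: 3T3 Gli1-Luc, 2,000/well, 4 hr pre-incubation. Compounds in DMSO, then conditioned medium. Incubation 24 hr, 37C, 5% CO2. CellTiter-Fluor at 23 hr, 1 hr, fluorescence.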

[18] = qHTS assay to identify small molecule HDAC inhibitors (AID 1259364); also: top concentration of the series differs between compounds; nearly all actives have a fitted effect of over 45% in size
Outline: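 Homogeneous cell-based luminescent assay of endogenous class I/II HDAC activity; HCT-116 cells, 2 h compound exposure, 30 min HDAC-Glo development at RT.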

[19] = qHTS assay to identify small molecule phospholipidosis (PLD) inducers (AID 1259344; active = well fitted curve in the direction sought with a large enough effect; an effect the other way counts as inactive or inconclusive)
Outline: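 Phospholipidosis is scored by imaging LipidTOX-stained pits in HepG2 cells exposed to compound for 24 h at 37 C; pit counts and integrated intensities per well and per cell serve as outputs.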

[20] = target: Androgen receptor (Homo sapiens) (UniProt P10275); assay: qHTS assay to identify small molecule antagonists of the androgen receptor (AR) signaling pathway using the MDA cell line in the presence of 0.5 nM R1881 (AID 1259243); also: nearly all actives have a fitted effect of over 50% in size
Sequence of Androgen receptor (Homo sapiens) (P10275 whole entry, looked up): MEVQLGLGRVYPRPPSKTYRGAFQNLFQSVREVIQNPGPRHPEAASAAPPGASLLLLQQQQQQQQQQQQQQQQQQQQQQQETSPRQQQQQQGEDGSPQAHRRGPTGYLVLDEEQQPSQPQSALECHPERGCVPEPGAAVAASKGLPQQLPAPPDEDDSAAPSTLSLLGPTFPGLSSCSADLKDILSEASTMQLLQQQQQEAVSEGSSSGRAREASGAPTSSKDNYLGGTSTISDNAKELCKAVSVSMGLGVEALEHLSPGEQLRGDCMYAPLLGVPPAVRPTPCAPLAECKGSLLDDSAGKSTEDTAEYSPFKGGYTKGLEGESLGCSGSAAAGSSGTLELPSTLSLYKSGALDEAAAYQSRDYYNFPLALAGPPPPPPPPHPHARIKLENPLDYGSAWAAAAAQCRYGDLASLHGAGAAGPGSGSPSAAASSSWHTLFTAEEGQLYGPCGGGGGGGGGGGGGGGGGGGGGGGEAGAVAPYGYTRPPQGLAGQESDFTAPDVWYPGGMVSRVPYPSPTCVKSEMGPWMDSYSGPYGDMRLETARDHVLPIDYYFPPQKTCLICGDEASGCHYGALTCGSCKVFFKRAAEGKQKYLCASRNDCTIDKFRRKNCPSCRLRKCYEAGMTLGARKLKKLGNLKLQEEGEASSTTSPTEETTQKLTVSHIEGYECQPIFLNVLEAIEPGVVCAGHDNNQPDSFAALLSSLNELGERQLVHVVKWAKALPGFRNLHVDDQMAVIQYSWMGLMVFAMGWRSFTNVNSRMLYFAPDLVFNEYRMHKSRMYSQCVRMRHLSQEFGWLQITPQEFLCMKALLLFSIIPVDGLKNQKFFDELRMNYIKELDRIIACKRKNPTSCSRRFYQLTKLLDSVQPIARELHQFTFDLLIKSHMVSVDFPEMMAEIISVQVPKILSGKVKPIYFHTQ
Outline: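 Steps: seed MDA-kb2 cells, incubate 5 hr at 37C; pin-transfer compounds in DMSO; add R1881 to 0.5 nM final; incubate 16 hr; add ONE-Glo, wait 30 min at room temperature; read luminescence.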

Measured: Potency

CS(=O)(=O)Cl
inactive: [1] | [2] | [3] | [4] | [5] | [6] | [7] | [8] | [9] | [10] | [11] | [12] | [13] | [14] | [15] | [16] | [17]

C1CN2CCC1CC2
inactive: [1] | [2] | [3] | [4] | [5] | [6] | [7] | [8] | [9] | [10] | [11] | [12] | [13] | [14] | [18] | [15] | [16] | [17]

CS(=O)(=O)c1ccc(C(=O)C2C(=O)CCCC2=O)c(Cl)c1COCC(F)(F)F
inactive: [1] | [2] | [3] | [4] | [5] | [6] | [7] | [8] | [9] | [10] | [11] | [12] | [13] | [14] | [18] | [15] | [16]

CCN(CC)CCOC(=O)C(O)(c1ccccc1)c1ccccc1
inactive: [1] | [2] | [3] | [4] | [5] | [6] | [7] | [8] | [9] | [10] | [11] | [12] | [13] | [14] | [19] | [18] | [15] | [16] | [17]

CCN[C@@H](C)Cc1ccccc1
inactive: [1] | [2] | [3] | [4] | [5] | [6] | [7] | [8] | [9] | [10] | [11] | [12] | [13] | [20] | [14] | [19] | [18] | [15] | [16] | [17]

ClCOCCl
inactive: [1] | [2] | [3] | [4] | [5] | [6] | [7] | [8] | [9] | [10] | [11] | [12] | [13] | [14] | [18] | [15] | [16] | [17]

Nc1c(Cl)c(F)nc(OCC(=O)O)c1Cl
inactive: [1] | [2] | [3] | [4] | [5] | [6] | [7] | [8] | [9] | [10] | [11] | [12] | [13] | [20] | [14] | [18] | [15] | [16] | [17]

NCC1(CC(=O)O)CCCCC1
inactive: [1] | [2] | [3] | [4] | [5] | [6] | [7] | [8] | [9] | [10] | [11] | [12] | [13] | [19] | [18] | [15] | [16] | [17]

CCOP(=S)(OCC)Oc1ccc(Cl)cc1Cl
inactive: [1] | [2] | [3] | [4] | [5] | [6] | [7] | [8] | [9] | [10] | [11] | [12] | [13] | [14] | [18] | [15] | [16] | [17]

CNC(=O)Oc1ccccc1C(C)C
inactive: [1] | [2] | [3] | [4] | [5] | [6] | [7] | [8] | [9] | [10] | [11] | [12] | [13] | [20] | [14] | [18] | [15] | [16] | [17]

CCN(CC)C1CCCCC1
inactive: [1] | [2] | [3] | [4] | [5] | [6] | [7] | [8] | [9] | [10] | [11] | [12] | [13] | [20] | [14] | [18] | [15] | [17]

CC(C)(N)Cc1ccc(Cl)cc1
inactive: [1] | [2] | [3] | [4] | [5] | [6] | [7] | [8] | [9] | [10] | [11] | [12] | [13] | [14] | [19] | [18] | [15] | [17]

BrCC1CO1 (stereo not drawn)
inactive: [1] | [2] | [3] | [4] | [5] | [6] | [7] | [8] | [9] | [10] | [11] | [12] | [13] | [14] | [15] | [17]

CCOP(=O)(CN(CCO)CCO)OCC
inactive: [1] | [2] | [3] | [4] | [5] | [6] | [7] | [8] | [9] | [10] | [11] | [12] | [13] | [14] | [15] | [17]

ClCCN1CCCC1
inactive: [1] | [2] | [3] | [4] | [5] | [6] | [7] | [8] | [9] | [10] | [11] | [12] | [13] | [14] | [15] | [16] | [17]
